Test results as given in PubChem BioAssay AID1159580 (chemical genetic matrix, 2015).
The campaign covered roughly 5,500 compounds. About 2,000 (36%) were called active. Roughly 18% stayed inconclusive and do not appear here. No stated cut-off is given here; in the data, active means normalized growth mostly below about 0.91 (no sharp cut-off); inconclusive means no clear call, values can overlap the other calls; inactive means mostly above about 0.92. The list shows a part of the results.

Test: chemical genetic growth profiling, strain panel (AID 1159580);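 further: tested at 20 µM; growth read once vehicle control cultures reached saturation at 30 °C; 1 = growth at the plate median or of vehicle wells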
Conditions: growth OD

Measured: normalized growth

Oc1ccc(Cl)cc1
inactive: S. cerevisiae deletion strains, locus YJR075W, strain HOC1, stronger effect = lower value 0.993 | S. cerevisiae deletion strains, locus YKL009W, strain mrt4, stronger effect = lower value 0.972 | S. cerevisiae deletion strains, locus YKL068W, stronger effect = lower value 0.985 | S. cerevisiae deletion strains, locus YKL085W, strain MDH1 (second series), stronger effect = lower value 0.978 | S. cerevisiae deletion strains, locus YKL085W, strain MDH1, stronger effect = lower value 0.978 | S. cerevisiae deletion strains, locus YKL160W, strain elf1, stronger effect = lower value 1.03 | S. cerevisiae deletion strains, locus YKL190W, strain CNB1, stronger effect = lower value 0.993 | S. cerevisiae deletion strains, locus YKR001C, strain vps1, stronger effect = lower value 0.996 | S. cerevisiae deletion strains, locus YKR026C, strain gcn3, stronger effect = lower value 1.02 | S. cerevisiae deletion strains, locus YKR091W, strain srl3, stronger effect = lower value 1.01 | S. cerevisiae deletion strains, locus YLL001W, strain dnm1, stronger effect = lower value 1.02 | S. cerevisiae deletion strains, locus YLL026W, stronger effect = lower value 1.02 | S. cerevisiae deletion strains, locus YLL041C, strain sdh2, stronger effect = lower value 1.01 | S. cerevisiae deletion strains, locus YLR027C, strain aat2, stronger effect = lower value 0.999 | S. cerevisiae deletion strains, locus YLR039C, strain RIC1, stronger effect = lower value 0.983 | S. cerevisiae deletion strains, locus YLR058C, strain SHM2, stronger effect = lower value 0.989 | S. cerevisiae deletion strains, locus YLR102C, strain apc9, stronger effect = lower value 0.976 | S. cerevisiae deletion strains, locus YLR113W, strain HOG1, stronger effect = lower value 1 | S. cerevisiae deletion strains, locus YLR221C, strain rsa3, stronger effect = lower value 1.01 | S. cerevisiae deletion strains, locus YLR258W, strain gsy2, stronger effect = lower value 1 | S. cerevisiae deletion strains, locus YLR262C, strain YPT6 (second series), stronger effect = lower value 1.02 | S. cerevisiae deletion strains, locus YLR262C, strain YPT6, stronger effect = lower value 0.986 | S. cerevisiae deletion strains, locus YLR268W, strain sec22, stronger effect = lower value 0.93 | S. cerevisiae deletion strains, locus YLR320W, strain mms22, stronger effect = lower value 1.03 | S. cerevisiae deletion strains, locus YLR330W, strain CHS5, stronger effect = lower value 0.99 | S. cerevisiae deletion strains, locus YLR342W, strain FKS1 (second series), stronger effect = lower value 0.995 | S. cerevisiae deletion strains, locus YLR342W, strain FKS1, stronger effect = lower value 1.01 | S. cerevisiae deletion strains, locus YLR357W, strain rsc2, stronger effect = lower value 1.04 | S. cerevisiae deletion strains, locus YLR370C, strain arc18, stronger effect = lower value 1.01 | S. cerevisiae deletion strains, locus YLR371W, strain rom2, stronger effect = lower value 0.962 | S. cerevisiae deletion strains, locus YLR384C, strain iki3, stronger effect = lower value 1.01 | S. cerevisiae deletion strains, locus YLR418C, strain cdc73, stronger effect = lower value 0.986 | S. cerevisiae deletion strains, locus YML016C, strain PPZ1, stronger effect = lower value 0.99 | S. cerevisiae deletion strains, locus YML032C, strain rad52, stronger effect = lower value 0.963 | S. cerevisiae deletion strains, locus YML120C, strain ndi1, stronger effect = lower value 1.01 | S. cerevisiae deletion strains, locus YML124C, strain tub3, stronger effect = lower value 0.975 | S. cerevisiae deletion strains, locus YMR058W, strain fet3, stronger effect = lower value 1.01 | S. cerevisiae deletion strains, locus YMR078C, strain ctf18, stronger effect = lower value 0.968 | S. cerevisiae deletion strains, locus YMR125W, strain sto1, stronger effect = lower value 1.01 | S. cerevisiae deletion strains, locus YMR129W, stronger effect = lower value 1.01 | S. cerevisiae deletion strains, locus YMR205C, strain PFK2, stronger effect = lower value 1.03 | S. cerevisiae deletion strains, locus YMR223W, strain ubp8, stronger effect = lower value 1 | S. cerevisiae deletion strains, locus YMR231W, strain pep5, stronger effect = lower value 1.01 | S. cerevisiae deletion strains, locus YMR307W, strain GAS1, stronger effect = lower value 1 | S. cerevisiae deletion strains, locus YNL067W, strain RPL9B, stronger effect = lower value 0.996 | S. cerevisiae deletion strains, locus YNL071W, strain lat1, stronger effect = lower value 1.01 | S. cerevisiae deletion strains, locus YNL128W, strain TEP1, stronger effect = lower value 0.978 | S. cerevisiae deletion strains, locus YNL153C, strain GIM3, stronger effect = lower value 1 | S. cerevisiae deletion strains, locus YNL183C, strain NPR1, stronger effect = lower value 0.941 | S. cerevisiae deletion strains, locus YNL209W, strain ssb2, stronger effect = lower value 1 | S. cerevisiae deletion strains, locus YNL233W, strain BNI4, stronger effect = lower value 0.988 | S. cerevisiae deletion strains, locus YNL248C, strain rpa49, stronger effect = lower value 1 | S. cerevisiae deletion strains, locus YNL250W, strain rad50, stronger effect = lower value 0.97 | S. cerevisiae deletion strains, locus YNL271C, strain bni1, stronger effect = lower value 0.975 | S. cerevisiae deletion strains, locus YNL298W, strain CLA4, stronger effect = lower value 0.971 | S. cerevisiae deletion strains, locus YNL307C, strain MCK1, stronger effect = lower value 0.968 | S. cerevisiae deletion strains, locus YNL322C, strain KRE1 (second series), stronger effect = lower value 1.02 | S. cerevisiae deletion strains, locus YNL322C, strain KRE1, stronger effect = lower value 0.992 | S. cerevisiae deletion strains, locus YNR049C, strain mso1, stronger effect = lower value 1.01 | S. cerevisiae deletion strains, locus YNR052C, strain pop2, stronger effect = lower value 0.973 | S. cerevisiae deletion strains, locus YOL006C, strain TOP1, stronger effect = lower value 1.03 | S. cerevisiae deletion strains, locus YOL012C, strain htz1 0.904 | S. cerevisiae deletion strains, locus YOL147C, strain pex11, stronger effect = lower value 0.986 | S. cerevisiae deletion strains, locus YOR001W, strain rrp6, stronger effect = lower value 0.972 | S. cerevisiae deletion strains, locus YOR061W, strain CKA2, stronger effect = lower value 0.98 | S. cerevisiae deletion strains, locus YOR069W, strain VPS5, stronger effect = lower value 0.989 | S. cerevisiae deletion strains, locus YOR070C, strain gyp1, stronger effect = lower value 1 | S. cerevisiae deletion strains, locus YOR080W, strain dia2, stronger effect = lower value 1.01 | S. cerevisiae deletion strains, locus YOR083W, strain WHI5, stronger effect = lower value 1.02 | S. cerevisiae deletion strains, locus YOR106W, strain vam3, stronger effect = lower value 1.02 | S. cerevisiae deletion strains, locus YOR136W, strain idh2, stronger effect = lower value 0.98 | S. cerevisiae deletion strains, locus YOR144C, strain elg1, stronger effect = lower value 0.978 | S. cerevisiae deletion strains, locus YOR184W, strain ser1, stronger effect = lower value 0.961 | S. cerevisiae deletion strains, locus YOR231W, strain MKK1, stronger effect = lower value 0.979 | S. cerevisiae deletion strains, locus YOR265W, strain rbl2, stronger effect = lower value 1.02 | S. cerevisiae deletion strains, locus YOR270C, strain vph1, stronger effect = lower value 1.02 | S. cerevisiae deletion strains, locus YOR290C, strain snf2, stronger effect = lower value 0.999 | S. cerevisiae deletion strains, locus YOR316C, strain cot1, stronger effect = lower value 0.974 | S. cerevisiae deletion strains, locus YPL051W, strain arl3, stronger effect = lower value 1.01 | S. cerevisiae deletion strains, locus YPL078C, strain atp4, stronger effect = lower value 1.01 | S. cerevisiae deletion strains, locus YPL106C, strain sse1, stronger effect = lower value 1.04 | S. cerevisiae deletion strains, locus YPL240C, strain hsp82, stronger effect = lower value 1.01 | S. cerevisiae deletion strains, locus YPL241C, strain CIN2, stronger effect = lower value 0.997 | S. cerevisiae deletion strains, locus YPL256C, strain CLN2, stronger effect = lower value 0.978 | S. cerevisiae deletion strains, locus YPR119W, strain clb2, stronger effect = lower value 0.98 | S. cerevisiae deletion strains, locus YPR141C, strain kar3, stronger effect = lower value 0.976 | S. cerevisiae deletion strains, locus YPR163C, strain tif3, stronger effect = lower value 0.983 | S. cerevisiae deletion strains, locus YPR167C, strain met16, stronger effect = lower value 0.974 | S. cerevisiae deletion strains, strain wtn01, stronger effect = lower value 0.971 | S. cerevisiae strains, strain wild type, stronger effect = lower value 0.995
